From PubChem BioAssay AID901 (National Center for Advancing Translational Sciences (NCATS), 2007)
In all, about 120,000 compounds went through this assay and fewer than 10 were called active. Another 4% or so got no clear call; they are omitted. Calls follow the shape of the dose curve; as a rule, active = well fitted curve in the direction sought with a large enough effect in the signal ratio (not every such curve was filed as active); inconclusive = small, poorly fitted or top-dose-only effect, or a change in a side signal; inactive = no such curve, though single readings can be large or run the other way; the % refers to the signal ratio. The list is a sample of the results.

Target: Inositol monophosphatase 1 (Rattus norvegicus) (UniProt P97697)
Sequence (P97697 whole entry, looked up): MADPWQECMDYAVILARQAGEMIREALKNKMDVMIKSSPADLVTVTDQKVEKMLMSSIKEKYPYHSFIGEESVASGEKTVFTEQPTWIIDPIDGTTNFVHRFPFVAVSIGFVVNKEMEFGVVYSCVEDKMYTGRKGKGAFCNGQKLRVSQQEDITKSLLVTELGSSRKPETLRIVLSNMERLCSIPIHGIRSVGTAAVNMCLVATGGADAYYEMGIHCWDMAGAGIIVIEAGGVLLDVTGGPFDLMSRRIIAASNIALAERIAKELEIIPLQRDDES
Assay: qHTS Assay for Identifying the Cell-Membrane Permeable IMPase Inhibitors;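 also: higher means more IMPase inhibition seen as more IP1 and lower FRET ratio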
Details: CHO-M1 cells, HTRF TR-FRET ratio; series mostly up to 46.1 µM
From the text: NCGC IMPase Assay Overview
Lithium has been widely used for the treatment of bipolar disorder. But lithium has a narrow therapeutic index and it can cause side effects such as thirst, weight gain, tremor, polyuria and memory problems. Although the mechanism for lithium action in treatment of bipolar disorder is still not fully understood, inhibition of inositol monophosphatase (IMPase) and the subsequent depletion of the inositol pool in living cells have been implicated as the primary therapeutic benefit of lithium therapy. Therefore, a selective IMPase inhibitor with reduced side effects might be a good drug candidate to replace lithium for the treatment of bipolar disorder. Several IMPase inhibitors have been discovered previously. However, they are not suitable for therapeutic use because of their poor cell membrane penetrability or oral bioavailability; the development of new cell-permeable IMPase inhibitors is needed.
IMPase catalyzes the hydrolysis of inositol-1-phosphate (IP1) to release free inositol. Binding of an agonist to a Gq coupled GPCR results in the activation of PLC, which hydrolyzes the PIP2 to form inositol-1,4,5-trisphosphate (IP3) and diacyl glycerol (DAG). While DAG activates protein kinase C (PKC), IP3 triggers the elevation of intracellular free Ca2+. The IP3 is very rapidly inactivated by hydrolysis to IP2, IP1 and then inositol by a series of enzymes including IMPase. Free inositols are used for synthesis of PI and thus start another inositol cycle.
To identify new cell-permeable IMPase inhibitors, we developed a cell-based IMPase assay in which the cytosolic IP1 is measured by a time-resolved fluorescence resonance energy transfer (TR-FRET) assay. In this assay, an IP1 specific antibody is used to detect the labeled IP1 tracer. When the cell lysate contains the elevated IP1 due to the inhibition of IMPase, the TR-FRET between the labeled antibody and IP1 tracer is disrupted resulting in a reduction in the total signal. Since the TR-FRET is used, this cell-based assay is a homogenous assay without cell wash and medium change that is suitable for assay miniaturization and HTS.
NCGC IMPase Assay Protocol Summary
A Chinese hamster ovary (CHO) cell line stably expressing the M1 receptor (CHO-M1) was obtained from ATCC and maintained in F-12 Kaighn's media (Invitrogen, Carlsbad, CA, 21127) supplemented with 10 % FBS, 100 units/ml penicillin, 100 ug/ml streptomycin and 250 ug/ml geneticin at 37C, 5% CO2 in a humidified atmosphere. Before the assay, aliquots of cells were frozen and stored at -135C. The assay was performed in 1536-well format. Data are reported for both the ratio of the two emission wavelengths, and also for the component 'donor' channel, Em2=620. […] AC50 values were determined from concentration-response data modeled with the standard Hill equation.
IMPase 1536-well assay protocol:
(1) Plate 4 ul/well (2000 cells) of cell suspension from frozen CHO-M1 Cells in white, tissue culture treated 1536-well plates that are cultured at 37C, 5 % CO2 for 16 to 30 hours.
(2) Add 23 nl/well of compound in DMSO solution. The final titration for each compound was between 0.6 nM and 46 uM.
(3) Add 1 ul of carbachol (50 uM in stimulation buffer containing10mM HEPES, 1mM CaCl2, 0.5 mM MgCl2, 4.2 mM KCl, 146 mM NaCl, 5.5 mM glucose, 50mM LiCl, pH 7.4.
(4) Incubation at 37C, 5 % CO2 for 30 min.
(5) Add 1 ul/well of d2-conjugated IP1 (d2-IP1) and 1 ul/well of Eu+ cryptate conjugated anti-IP1 antibody (Eu+-Ab) prepared in the cell lysis buffer, both from the IP-One kit (Cisbio, MA).
(6) Incubate at room temperature for 10 minutes.
(7) Detect the assay plate (Ex = 320, Em1 =665 and Em2 620) in a ViewLux plate reader.
inositol monophosphatase, IMPase, IMPase inhibitor, lithium, bipolar disorder, IP-One, HTRF, qHTS, NIH roadmap, NCGC
Note: In the gene ID and protein GI references for this assay, rat IMPase is referenced instead of hampster as hamster accession numbers were not available.

| Compound | outcome |
| --- | --- |
| O=C(Nc1ccc(O)c(-c2nc3ccccc3o2)c1)c1ccc(-c2cccc(Cl)c2)o1 | inactive |
| CC1CCCCN1CC(=O)N1CCCc2c1c(=O)oc1ccc(OCc3ccccc3)cc21 (configuration not stated) | inactive |
| COc1ccc(C2(Nc3cccc(F)c3)C(=O)c3ccccc3C2=O)cc1 | inactive |
| Cc1ccc(C(=O)CSc2nc(-c3ccccc3)nc3c2CCCC3)c(C)c1 | inactive |
| CCOc1ccc(S(=O)(=O)N/N=C(\C)c2ccc(Cl)c(Cl)c2Cl)cc1 | inactive |
| Cc1ccc(C(=O)CC2(O)C(=O)N(CCc3ccccc3)c3ccc(Br)cc32)cc1 (configuration not stated) | inactive |
| COc1ccc2oc(-c3cccc(NC(=O)CSc4ccc(Cl)cc4)c3)nc2c1 | inactive |
| CCCC(=O)Nc1ccc2oc(-c3ccc(O)c(Br)c3)nc2c1 | inactive |
| COc1cccc(C(=O)Nc2ccc3oc(-c4ccc5ccccc5c4)nc3c2)c1 | inactive |
| Cc1cccc(C(CC(=O)NCC2(c3ccccc3)CCCC2)c2ccccc2)c1O (configuration not stated) | inactive |
| Cc1ccc(OCC(=O)Nc2ccccc2Sc2ccc(Cl)cc2)c([N+](=O)[O-])n1 | inactive |
| CN(C(=O)CSc1nnc(-c2n[nH]c3ccccc23)o1)c1ccccc1 | inactive |
| CC(=O)NC(Cc1ccccc1)C(=O)NC1CCN(c2ncccc2[N+](=O)[O-])CC1 (configuration not stated) | inactive |
| COc1ccc(/C=C/C(=O)OCC(=O)NCc2cccs2)cc1OC | inactive |
| COc1ccc(S(=O)(=O)Nc2cc3c(C(=O)OC(C)C)c(C)oc3c3ccccc23)cc1 | inactive |
| CCOC(=O)c1c(C)oc2ccc(N(C(=O)c3ccncc3)S(=O)(=O)c3ccc(CC)cc3)cc12 | inactive |
| CCCCOC(=O)/C(C#N)=C/c1ccc(-c2cccc(C(F)(F)F)c2)o1 | inactive |
| CCc1ccccc1NC(=O)CSc1nc(C)c(C(=O)Nc2ccccc2)c(-c2ccc(Cl)cc2)c1C#N | inactive |
| Oc1ccccc1-c1nc(/C=C/c2ccc(F)cc2)no1 | inactive |
| COc1ccc(NC(=O)CSC2=Nc3ccccc3C3=NC(CC(=O)NCc4ccccc4OC)C(=O)N23)cc1Cl (configuration not stated) | inactive |
| COc1ccc(C(C(=O)NC2CCCCC2)N(C(=O)CCl)c2ccccc2Cl)cc1 (configuration not stated) | inactive |
| COc1ccc(S(=O)(=O)NCCc2cc3ccc(C)c(C)c3[nH]c2=O)cc1 | inactive |
| COc1ccc2c(CN3CCN(S(=O)(=O)c4cccs4)CC3)cc(=O)oc2c1 | inactive |
| CC(=O)Nc1ccc(NC(=O)CSc2nnc3c4cc(Br)ccc4n(C)c3n2)cc1 | inactive |
| CCc1ccccc1NS(=O)(=O)c1ccc2nc(-c3ccccc3)[nH]c2c1 | inactive |

| Compound | outcome |
| --- | --- |
| COC(=O)c1ccc(-c2nc3cc(NC(C)=O)ccc3o2)cc1 | inactive |
| CCCOc1ccc(NC(=O)C2OC3OC(C)(C)OC3C3OC(C)(C)OC23)cc1 (configuration not stated) | inactive |
| O=C(Nc1nnc(SCc2ccccc2Cl)s1)c1cccc([N+](=O)[O-])c1 | inactive |
| CC1=C(C(=O)OCc2ccc(C)cc2)C(c2c(Cl)cccc2Cl)CC(=O)N1 (configuration not stated) | inactive |
| CC(C)Cn1c(-c2ccc(S(=O)(=O)N3CCOCC3)cc2)csc1=Nc1cc(Cl)ccc1Cl | inactive |
| CN(Cc1cccs1)C(=O)Cc1c[nH]c2ccccc12 | inactive |
| CCC(C)c1ccc2oc(-c3ccc(NC(=O)c4cc5ccccc5o4)cc3)nc2c1 (configuration not stated) | inactive |
| Cc1cc2nc(-c3ccc(NC(=O)c4cc5ccccc5o4)cc3)oc2cc1C | inactive |
| COc1cc(C2c3c(oc4ccccc4c3=O)C(=O)N2c2nc(C)c(C)s2)ccc1O (configuration not stated) | inactive |
| COc1ccc(C)cc1N(CC(=O)N1CCC(C)CC1)S(=O)(=O)c1ccc(C)cc1 | inactive |
| Cc1ccc(-c2cc(C(F)(F)F)c(C#N)c(SCC(=O)Nc3ccccc3)n2)cc1 | inactive |
| CN(C)c1ccc(/C=N/N(Cc2ccccc2)c2ccccc2)cc1 | inactive |
| CC(=O)NC1C(Oc2ccc(C)cc2)OC2COC(c3ccco3)OC2C1O (configuration not stated) | inactive |
| COCCNC(=O)CSc1nc(-c2ccccc2)[nH]c1-c1ccc(C)cc1 | inactive |
| CCOc1ccc(/C=N/NC(N)=S)cc1 | inactive |
| O=C(CSc1nc(-c2cccc(F)c2)[nH]c1-c1ccccc1)Nc1ccc2c(c1)OCO2 | inactive |
| CCc1cccc(C)c1Nc1c(-c2ccc(N(C)C)cc2)nc2ncccn12 | inactive |
| Cc1nnc(SCC(=O)N2CCOCC2)[nH]c1=O | inactive |
| Cc1cc([N+](=O)[O-])ccc1NC(=O)C1CCCO1 (configuration not stated) | inactive |
| CCCn1c(NCc2ccc(N(CC)CC)cc2)nc2ccccc21 | inactive |
| COc1ccc(Cl)cc1NC(=O)NCC1CCN(Cc2ccccc2F)CC1 | inactive |
| Cc1cc2ccccc2n1CCNC(=O)c1ccc(F)cc1 | inactive |
| CN(C)CCCO/N=C(\c1ccccc1)c1ccncc1 | inactive |
| CCCCNC(=O)CSc1nc2ccc(NC(=O)CSc3nnc(N)s3)cc2s1 | inactive |
| CCOC(=O)c1cc(NC(=O)c2ccc(F)cc2)c(=O)n2c1oc1ccccc12 | inactive |

| Compound | outcome |
| --- | --- |
| Cn1c(=O)[nH]c(=O)c2c1nc(NCCc1ccccc1)n2Cc1ccc(F)cc1 | inactive |
| COc1ccc(NC(=O)c2ccco2)cc1NC(=O)COc1ccc(C)c(C)c1 | inactive |
| CCN(c1ccc(NC(=O)COC(=O)CCc2nc3ccccc3n2-c2ccccc2)cc1)C(C)C | inactive |
| COC(=O)c1c(NC(=O)CN2C(=O)NC(CCc3ccccc3)C2=O)sc2c1CCCCC2 (configuration not stated) | inactive |
| Cn1c(=O)c2c(nc(NCCc3ccccc3)n2Cc2ccccc2Br)n(C)c1=O | inactive |
| COc1ccccc1CNC(=O)CN1CCC(n2cnc3cc(F)ccc32)CC1 | inactive |
| Cc1ccc(NC2=C(c3ccc(C(F)(F)F)cc3)C(=O)c3ccccc32)cc1F | inactive |
| CCOC(=O)c1cnc2c(C)cc(C)cc2c1Nc1ccc(N2CCOCC2)cc1 | inactive |
| CC(=O)Nc1ccc(Nc2c([N+](=O)[O-])cc(S(C)(=O)=O)cc2[N+](=O)[O-])cc1 | inactive |
| COc1cccc(NC(=O)C(Sc2nc3ccccc3c(=O)n2CC(C)C)c2ccccc2)c1 (configuration not stated) | inactive |
| CC(C)c1ccc(S(=O)(=O)Nc2ccc(O)c(Sc3nc4ccccc4s3)c2)cc1 | inactive |
| COc1ccc(CCNC(=O)CSc2nc(-c3ccc(OC)c(OC)c3)ccc2C#N)cc1 | inactive |
| COc1ccc(C(=O)COC(=O)CCCC(=O)Nc2cc(C(F)(F)F)ccc2Cl)cc1 | inactive |
| COc1cc(C(=O)N(Cc2ccc(C(C)C)cc2)C2CCS(=O)(=O)C2)cc(OC)c1OC (configuration not stated) | inactive |
| CCCC(=O)Nc1cc2nn(-c3ccccc3)nc2cc1C | inactive |
| Cc1ccc2oc3c(c(=O)c2c1)C(c1ccc(O)cc1)N(Cc1ccc2c(c1)OCO2)C3=O (configuration not stated) | inactive |
| Cc1[nH]c2ccccc2c1/C=N/NC(=O)CNC(=O)c1ccc2c(c1)OCO2 | inactive |
| Cc1ccccc1NC(=O)CSC1=NCCN1 | inactive |
| COc1ccccc1OCCCn1c(-c2ccc(Cl)cc2)nc2ccccc2c1=O | inactive |
| Cc1cc(C)c[n+](-c2nc3ccccc3nc2[N-]S(=O)(=O)c2cccs2)c1 | inactive |
| CC1CCCN(Cc2c(O)ccc3c(=O)c(Oc4ccc(C(C)(C)C)cc4)c(C(F)(F)F)oc23)C1 (configuration not stated) | inactive |
| CCn1c(=O)c(=O)n(CC)c2cc(N3CCCCC3)c(NC(=O)c3cccc(F)c3)cc21 | inactive |
| COc1cccc(CNC(=O)CCc2nc(-c3ccc(C)cc3)no2)c1 | inactive |
| COc1cc(OC)c(C2C=C(C(=O)O)Nc3ncnn32)cc1OC (configuration not stated) | inactive |
| CCCn1c(N)c(C(=O)CSc2nnc(-c3cccnc3)n2-c2ccc(C)cc2C)c(=O)[nH]c1=O | inactive |

| Compound | outcome |
| --- | --- |
| CCCCCC(=O)NC(=S)NNC(=O)c1ccc([N+](=O)[O-])cc1 | inactive |
| CCOC(=O)c1c(-c2ccc(OC)cc2)oc2ccc(OCc3ccc(C(=O)OC)cc3)cc12 | inactive |
| CC(C)c1ccc(OCC(=O)N(Cc2ccc(N(C)C)cc2)C2CCS(=O)(=O)C2)cc1 (configuration not stated) | inactive |
| CCN(C(=O)Cn1cc(S(=O)(=O)N2CCN(c3ccccc3F)CC2)c2ccccc2c1=O)c1ccc(C)c(C)c1 | inactive |
| Cc1nn(Cc2ccc(Cl)cc2)c(Cl)c1/C=N/NC(=O)CNc1ccccc1F | inactive |
| CC(C)(C)c1ccc(C(=O)NCc2nnc(SCC(=O)N3CCCc4ccccc43)n2-c2ccccc2)cc1 | inactive |
| COc1ccccc1N1CCN(CC(=O)NC(=O)NCc2ccco2)CC1 | inactive |
| CC(=O)N1CCN(CC(=O)Nc2ccc(SC(F)F)cc2)CC1 | inactive |
| Cc1ccc(Cl)cc1NC(=O)/C(C#N)=C\c1cn(Cc2ccc(F)cc2)c2ccccc12 | inactive |
| COc1ccc(NS(=O)(=O)c2ccc(NC(=S)NC(=O)/C=C/c3ccc(C)cc3)cc2)nn1 | inactive |
| N#CCOc1ccc(C2=NO[C@@H]3[C@@H]4C[C@@H]([C@H]5C(=O)N(c6ccc7c(c6)OCO7)C(=O)[C@@H]45)[C@H]23)cc1 | inactive |
| Cc1ccc(S(=O)(=O)c2nc(-c3cccs3)oc2N2CCCCC2)cc1 | inactive |
| CCCCn1c(=O)c(CCC(=O)OCC(=O)Nc2ccc(C)c(Cl)c2)nc2ccccc21 | inactive |
| Cc1c(Cl)cccc1NC(=O)Cn1cc(C(=O)c2cccs2)c2ccccc21 | inactive |
| O=C(CCc1ccc(S(=O)(=O)N2CCOCC2)cc1)NN=C1CCCCCCC1 | inactive |
| Cc1ccc(CN2C(=O)SC(Nc3ccccc3)C2=O)cc1 (configuration not stated) | inactive |
| COc1ccc(CCNC(=O)/C(C#N)=C2\N=C(NC(=O)c3cccs3)c3ccccc32)cc1 | inactive |
| CCc1c(C)sc(NC(=O)C2c3ccccc3Oc3ccccc32)c1C(=O)OC(C)C | inactive |
| COc1ccc(/C(C)=N/Nc2cc(C(F)(F)F)ccc2Cl)c(OC)c1 | inactive |
| Cc1ccccc1-c1nc2cc(NC(=O)c3cccc(OCCC(C)C)c3)ccc2o1 | inactive |
| CCCc1c(C)nc2c(Br)cccc2c1Cl | inactive |
| CCCCCNC(=O)c1cccnc1SCC(=O)Nc1ccccc1OC | inactive |
